Measurements from PubChem BioAssay (EPA / NIEHS).
Activity calls are given as the source filed them. How the source made its calls: active means hit-call score of the fitted dose curve at least 0.9, where 1 is the maximum; inactive means score below 0.9.

Assays:
Settings in all cases: mRNA level, 48 h; actives raise or lower the signal
[1] = read-out: Peroxisomal acyl-coenzyme A oxidase 1 (ACOX1) gene, ACOX1 (gene 51); assay: LTEA_HepaRG_ACOX1: Life Technologies and Expression Analysis (LTEA) Assay for Peroxisomal acyl-coenzyme A oxidase 1 (ACOX1) gene using HepaRG (AID 2283467)
Summary of the method: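 Human HepaRG hepatic cultures, 48 h treatment with test chemicals up to 100 uM. ACOX1 expression read by qRT-PCR relative to 0.5% DMSO vehicle.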

[2] = read-out: Alkaline Phosphatase, Placental (ALPP) gene, ALPP (gene 250); assay: LTEA_HepaRG_ALPP: Life Technologies and Expression Analysis (LTEA) Assay for Alkaline Phosphatase, Placental (ALPP) gene using HepaRG (AID 2283468)
Summary of the method: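 HepaRG, 48 h plating then 48 h dosing, serum-free induction medium, 0.5% DMSO. 8 conc, half-log, max 100 uM, duplicates. Endpoint: ALPP transcript by qRT-PCR, housekeeping-normalized; gain or loss fitted vs DMSO.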

[3] = read-out: Bcl-2 (BAD) gene, BAD (gene 572); assay: LTEA_HepaRG_BAD: Life Technologies and Expression Analysis (LTEA) Assay for Bcl-2 (BAD) gene using HepaRG (AID 2283469)
Summary of the method: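 Activity values reflect up- or down-regulation of BAD mRNA in human HepaRG hepatic cells treated 48 h in serum-free medium, with eight-point half-log dosing capped at 100 uM and 0.5% DMSO vehicle.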

[4] = read-out: Bcl-2 (BAX) gene, BAX (gene 581); assay: LTEA_HepaRG_BAX: Life Technologies and Expression Analysis (LTEA) Assay for Bcl-2 (BAX) gene using HepaRG (AID 2283470)
Summary of the method: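 Human HepaRG cells treated in duplicate for 48 h across eight concentrations (max 100 uM, 0.5% DMSO); BAX expression measured by qRT-PCR.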

[5] = read-out: adenosine kinase (ADK) gene, ADK (gene 132); assay: LTEA_HepaRG_ADK: Life Technologies and Expression Analysis (LTEA) Assay for adenosine kinase (ADK) gene using HepaRG (AID 2283471)
Summary of the method: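 Read-out is ADK transcript level measured by qRT-PCR and normalised to three housekeeping genes. Cells are human HepaRG, dosed for 48 h at up to 100 uM in 0.5% DMSO. Gain or loss of signal is fitted against DMSO controls.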

[6] = read-out: Alpha-fetoprotein (AFP) gene, AFP (gene 174); assay: LTEA_HepaRG_AFP: Life Technologies and Expression Analysis (LTEA) Assay for Alpha-fetoprotein (AFP) gene using HepaRG (AID 2283472)
Summary of the method: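 Measures AFP mRNA change in HepaRG after 48 h chemical exposure (8 half-log concentrations, highest 100 uM, 0.5% DMSO). Fold change relative to DMSO, fitted in both directions.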

[7] = read-out: Apolipoprotein A-V (APOA5) gene, APOA5 (gene 116519); assay: LTEA_HepaRG_APOA5: Life Technologies and Expression Analysis (LTEA) Assay for Apolipoprotein A-V (APOA5) gene using HepaRG (AID 2283474)
Summary of the method: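 Readout is APOA5 transcript level by qRT-PCR on Fluidigm dynamic arrays, normalized to three housekeeping genes. HepaRG cultures received chemicals for 48 h at up to 100 uM (half-log steps, 0.5% DMSO), with gain or loss scored relative to DMSO.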

[8] = read-out: Apoptosis regulator Bcl-2 (Homo sapiens) (UniProt P10415); assay: LTEA_HepaRG_BCL2: Life Technologies and Expression Analysis (LTEA) Assay for Bcl-2 gene using HepaRG (AID 2283475);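 further: BCL2 transcript by TaqMan qRT-PCR normalised to ACTB GAPDH and POLR2A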
Summary of the method: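 Each chemical was tested in duplicate on HepaRG cultures held in serum-free induction medium for 48 h, highest concentration 100 uM with half-log dilutions. Transcript levels came from multiplexed qRT-PCR, normalised to housekeeping genes; activity was scored in either direction relative to DMSO.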

Caspase-3 (Homo sapiens) = Caspase-3 (Homo sapiens) (UniProt P42574); assay: LTEA_HepaRG_CASP3: Life Technologies and Expression Analysis (LTEA) Assay for cysteine-aspartic acid protease (CASP3) using HepaRG (AID 2283477)
Sequence of Caspase-3 (Homo sapiens) (P42574 whole entry, looked up): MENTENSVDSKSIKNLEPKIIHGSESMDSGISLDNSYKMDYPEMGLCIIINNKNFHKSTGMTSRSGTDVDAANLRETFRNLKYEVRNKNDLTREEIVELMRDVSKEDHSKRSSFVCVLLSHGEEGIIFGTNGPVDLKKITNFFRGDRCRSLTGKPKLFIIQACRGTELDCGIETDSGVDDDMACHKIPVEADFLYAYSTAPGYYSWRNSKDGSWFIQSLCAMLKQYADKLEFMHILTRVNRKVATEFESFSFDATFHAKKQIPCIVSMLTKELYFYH
Summary of the method: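 Read-out is CASP3 mRNA level by TaqMan qRT-PCR in human HepaRG cells after 48 h chemical exposure. Eight half-log concentrations topping at 100 uM were tested in 0.5% DMSO; gain or loss was fitted relative to DMSO.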

[9] = read-out: Cytochrome P450 (CYP24A1), CYP24A1 (gene 1591); assay: LTEA_HepaRG_CYP24A1: Life Technologies and Expression Analysis (LTEA) Assay for Cytochrome P450 (CYP24A1) using HepaRG (AID 2283478)
Summary of the method: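 HepaRG, 48 h chemical exposure, 8-pt half-log CRC from 100 uM, 0.5% DMSO vehicle, duplicates. Endpoint: CYP24A1 mRNA by Fluidigm TaqMan qRT-PCR, normalized ACTB/GAPDH/POLR2A; gain/loss fit vs DMSO.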

[10] = read-out: Cytochrome P450 (CYP1A2), CYP1A2 (gene 1544); assay: LTEA_HepaRG_CYP1A2: Life Technologies and Expression Analysis (LTEA) Assay for Cytochrome P450 (CYP1A2) using HepaRG (AID 2283479)
Summary of the method: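 CYP1A2 transcript induction or loss, quantified by Fluidigm qRT-PCR against three housekeeping genes, was fitted bidirectionally against 0.5% DMSO controls. Human HepaRG cells received eight half-log concentrations from 100 uM over 48 h.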

[11] = read-out: Cytochrome P450 (CYP2B6), CYP2B6 (gene 1555); assay: LTEA_HepaRG_CYP2B6: Life Technologies and Expression Analysis (LTEA) Assay for Cytochrome P450 (CYP2B6) using HepaRG (AID 2283481)
Summary of the method: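 HepaRG cells plated 48 h, switched to serum-free induction medium, then dosed 48 h (8 points, half-log from 100 uM, 0.5% DMSO). RNA isolated; CYP2B6 expression measured by qRT-PCR; gain or loss fitted relative to DMSO.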

[12] = read-out: Cytochrome P450 2C19 (Homo sapiens) (UniProt P33261); assay: LTEA_HepaRG_CYP2C19: Life Technologies and Expression Analysis (LTEA) Assay for CYP2C19 using HepaRG (AID 2283482)
Summary of the method: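 Transcript levels of CYP2C19 were quantified by qRT-PCR after HepaRG cells were treated for 48 hours with test chemicals up to 100 uM (eight half-log concentrations, 0.5% DMSO vehicle). Gain or loss of signal was fitted relative to DMSO.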

CYP2C8 (gene 1558) = assay: LTEA_HepaRG_CYP2C8: Life Technologies and Expression Analysis (LTEA) Assay for CYP2C8 using HepaRG (AID 2283483)
Summary of the method: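 This is a transcriptional endpoint in HepaRG cultures: 48 h exposure, highest concentration 100 uM. CYP2C8 mRNA is quantified by TaqMan qRT-PCR.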

CYP2C9 (gene 1559) = assay: LTEA_HepaRG_CYP2C9: Life Technologies and Expression Analysis (LTEA) Assay for CYP2C9 using HepaRG (AID 2283484)
Summary of the method: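 Eight-point concentration-response (highest 100 uM, half-log dilutions) in HepaRG cells for 48 h; CYP2C9 expression by qRT-PCR normalized to ACTB, GAPDH, POLR2A. Bidirectional fit, DMSO baseline.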

CYP2E1 (gene 1571) = assay: LTEA_HepaRG_CYP2E1: Life Technologies and Expression Analysis (LTEA) Assay for CYP2E1 using HepaRG (AID 2283485)
Summary of the method: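 Assay uses 48 h exposure of HepaRG hepatic cells, eight concentrations to 100 uM. Expression of CYP2E1 is quantified by TaqMan qRT-PCR with ACTB, GAPDH and POLR2A normalization; curves fitted in both directions relative to vehicle.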

CYP4A11 (gene 1579) = assay: LTEA_HepaRG_CYP4A11: Life Technologies and Expression Analysis (LTEA) Assay for CYP4A11 using HepaRG (AID 2283486)
Summary of the method: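 HepaRG, 48 h chem exposure, 8 conc (100 uM top, half-log), 0.5% DMSO vehicle; qRT-PCR readout, housekeeping-gene normalized; bidirectional curve fit vs DMSO baseline.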

BCL2L11 (gene 10018) = assay: LTEA_HepaRG_BCL2L11: Life Technologies and Expression Analysis (LTEA) Assay for Bcl-2 (BCL2L11) gene using HepaRG (AID 2283473)
Summary of the method: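 Read-out is BCL2L11 transcript level by qRT-PCR, normalized to three housekeeping genes and fitted bidirectionally against 0.5% DMSO vehicle. HepaRG cells received chemicals for 48 h in serum-free induction medium, 100 uM down in half-log dilutions.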

[13] = read-out: Bcl-2 (BID) gene, BID (gene 637); assay: LTEA_HepaRG_BID: Life Technologies and Expression Analysis (LTEA) Assay for Bcl-2 (BID) gene using HepaRG (AID 2283476)
Summary of the method: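 Assay used HepaRG hepatic cells treated 48 h in serum-free medium with half-log dilutions from 100 uM. Endpoint: BID mRNA, qRT-PCR, normalized to ACTB/GAPDH/POLR2A.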

[14] = read-out: cysteine-aspartic acid protease (CASP8), CASP8 (gene 841); assay: LTEA_HepaRG_CASP8: Life Technologies and Expression Analysis (LTEA) Assay for cysteine-aspartic acid protease (CASP8) using HepaRG (AID 2283480)
Summary of the method: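 Concentration-response in duplicate up to 100 uM (half-log steps, 0.5% DMSO) on differentiated HepaRG cultures for 48 h. Expression change of CASP8 mRNA is determined by TaqMan qRT-PCR with housekeeping-gene normalization.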

Sequence of Apoptosis regulator Bcl-2 (Homo sapiens) (P10415 whole entry, looked up): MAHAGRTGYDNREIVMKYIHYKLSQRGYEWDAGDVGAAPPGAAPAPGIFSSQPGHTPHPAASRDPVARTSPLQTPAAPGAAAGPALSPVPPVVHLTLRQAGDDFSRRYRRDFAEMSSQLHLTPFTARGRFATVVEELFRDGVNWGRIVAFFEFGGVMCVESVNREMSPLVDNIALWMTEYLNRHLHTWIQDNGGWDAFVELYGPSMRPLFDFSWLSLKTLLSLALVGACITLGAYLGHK
Sequence of Cytochrome P450 2C19 (Homo sapiens) (P33261 whole entry, looked up): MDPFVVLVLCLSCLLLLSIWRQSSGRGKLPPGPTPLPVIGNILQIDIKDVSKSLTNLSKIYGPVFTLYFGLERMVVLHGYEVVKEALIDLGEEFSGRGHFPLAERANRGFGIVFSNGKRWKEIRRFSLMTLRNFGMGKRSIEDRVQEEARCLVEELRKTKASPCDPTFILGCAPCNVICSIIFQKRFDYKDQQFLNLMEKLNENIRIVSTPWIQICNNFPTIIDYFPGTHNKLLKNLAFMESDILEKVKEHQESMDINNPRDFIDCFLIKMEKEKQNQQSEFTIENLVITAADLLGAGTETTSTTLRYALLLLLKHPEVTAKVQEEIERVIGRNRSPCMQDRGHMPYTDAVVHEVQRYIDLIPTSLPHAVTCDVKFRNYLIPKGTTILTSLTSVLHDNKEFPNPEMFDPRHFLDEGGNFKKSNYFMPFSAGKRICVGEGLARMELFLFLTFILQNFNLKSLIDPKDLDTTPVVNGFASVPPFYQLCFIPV

CCOC(=O)C(O)(c1ccc(Cl)cc1)c1ccc(Cl)cc1
outcome [1]: inactive
outcome [2]: inactive
outcome [3]: inactive
outcome [4]: inactive
outcome [5]: inactive
outcome [6]: inactive
outcome [7]: inactive
outcome [8]: inactive
outcome (Caspase-3 (Homo sapiens)): inactive
outcome [9]: inactive
AC50 [10]: 66.5 µM (active)
AC50 [11]: 69.1 µM (active)
outcome [12]: inactive
AC50 (CYP2C8 (gene 1558)): 21.6 µM (active)
outcome (CYP2C9 (gene 1559)): inactive
AC50 (CYP2E1 (gene 1571)): 30.4 µM (active)
AC50 (CYP4A11 (gene 1579)): 20.4 µM (active)

O=C(NC(=O)c1cc(F)c(F)cc1Cl)Nc1cc(F)ccc1N1CCC(C(=O)O)CC1
outcome [1]: inactive
outcome [2]: inactive
outcome [3]: inactive
outcome [4]: inactive
outcome [5]: inactive
outcome (BCL2L11 (gene 10018)): inactive
outcome [7]: inactive
outcome [8]: inactive
outcome [13]: inactive
outcome (Caspase-3 (Homo sapiens)): inactive
outcome [9]: inactive
outcome [10]: inactive
outcome [14]: inactive
outcome [11]: inactive
outcome [12]: inactive
outcome (CYP2C8 (gene 1558)): inactive
outcome (CYP2C9 (gene 1559)): inactive
AC50 (CYP2E1 (gene 1571)): 10.3 µM (active)
AC50 (CYP4A11 (gene 1579)): 6.34 µM (active)

CCCCCCOC(=O)c1ccccc1C(=O)OCCCCCC
outcome [1]: inactive
outcome [2]: inactive
outcome [3]: inactive
outcome [4]: inactive
outcome [5]: inactive
outcome [6]: inactive
outcome [7]: inactive
outcome [8]: inactive
outcome [13]: inactive
outcome (Caspase-3 (Homo sapiens)): inactive
outcome [9]: inactive
AC50 [10]: 50 µM (active)
outcome [11]: inactive
outcome [12]: inactive
outcome (CYP2C8 (gene 1558)): inactive
outcome (CYP2C9 (gene 1559)): inactive
outcome (CYP2E1 (gene 1571)): inactive
AC50 (CYP4A11 (gene 1579)): 74.7 µM (active)

c1cc2ccc3cccc4ccc(c1)c2c34
outcome [1]: inactive
outcome [2]: inactive
outcome [3]: inactive
outcome [4]: inactive
outcome [5]: inactive
outcome [6]: inactive
outcome [7]: inactive
outcome [8]: inactive
outcome [13]: inactive
outcome (Caspase-3 (Homo sapiens)): inactive
outcome [9]: inactive
AC50 [10]: 50 µM (active)
AC50 [11]: 6.95 µM (active)
AC50 [12]: 4.34 µM (active)
AC50 (CYP2C8 (gene 1558)): 4.67 µM (active)
outcome (CYP2C9 (gene 1559)): inactive
AC50 (CYP2E1 (gene 1571)): 29.6 µM (active)
outcome (CYP4A11 (gene 1579)): inactive

CCOP(=S)(OCC)SCSC(C)(C)C
outcome [1]: inactive
outcome [2]: inactive
outcome [3]: inactive
outcome [4]: inactive
outcome [5]: inactive
outcome (BCL2L11 (gene 10018)): inactive
outcome [7]: inactive
outcome [8]: inactive
outcome [13]: inactive
outcome (Caspase-3 (Homo sapiens)): inactive
outcome [9]: inactive
outcome [10]: inactive
outcome [11]: inactive
outcome [12]: inactive
outcome (CYP2C8 (gene 1558)): inactive
outcome (CYP2C9 (gene 1559)): inactive
AC50 (CYP2E1 (gene 1571)): 28.8 µM (active)
outcome (CYP4A11 (gene 1579)): inactive

O=C(O)C(F)(F)C(F)(F)C(F)(F)C(F)(F)C(F)(F)F
AC50 [1]: 9.92 µM (active)
outcome [2]: inactive
outcome [3]: inactive
outcome [4]: inactive
AC50 [5]: 3 µM (active)
outcome [6]: inactive
outcome [7]: inactive
outcome [8]: inactive
AC50 (Caspase-3 (Homo sapiens)): 9.92 µM (active)
outcome [9]: inactive
outcome [10]: inactive
AC50 [11]: 19.6 µM (active)
AC50 [12]: 5.35 µM (active)
AC50 (CYP2C8 (gene 1558)): 8.32 µM (active)
AC50 (CYP2C9 (gene 1559)): 9.92 µM (active)
outcome (CYP2E1 (gene 1571)): inactive
AC50 (CYP4A11 (gene 1579)): 50 µM (active)
